Screens from PubChem.
Bcl-xL primary: inhibitors of human Bcl-xL, primary screen, biochemical, fluorescence polarization, HTS. GST-Bcl-xL / FITC-Bim BH3 peptide fluorescence polarization. inhibition, % at 10.9 µM. hit rate 0.7% among 320,000;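 active means inhibition above the mean of all tested compounds plus 3 SD, cutoff set per campaign, cut at about 30% in these data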;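 further: 0% = DMSO wells and 100% = unlabeled Bim-BH3 peptide competitor; inhibitors lower millipolarization by displacing the labeled peptide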
EBV gp42 inh: Epstein-Barr virus gp42 inhibitors, primary screen, biochemical, uHTS, fluorescence polarization; hit rate 0.42% among 220,000; Fluorescence polarization binding assay, mP read-out; inhibition, % (tested at 21.74 µM); Glycoprotein 42 (Epstein-Barr virus (strain AG876)), Q1HVG2; in the data active means inhibition above about 50%
GLD-1 RNA inh: GLD-1/TGE RNA complex disruptors, primary screen, biochemical, fluorescence polarization. purified GLD-1 + fluorescein TGE RNA. inhibition, % at 5.96 µM. hit rate 0.44% among 320,000. AID 2280, 2010;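 active means percent inhibition above a per-plate cutoff, the plate mean of test compounds plus 3 SD, cut at about 30% in these data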;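 further: 0% = DMSO wells with GLD-1 and probe and 100% = wells lacking GLD-1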
Target sequence (Q17339 whole entry, looked up): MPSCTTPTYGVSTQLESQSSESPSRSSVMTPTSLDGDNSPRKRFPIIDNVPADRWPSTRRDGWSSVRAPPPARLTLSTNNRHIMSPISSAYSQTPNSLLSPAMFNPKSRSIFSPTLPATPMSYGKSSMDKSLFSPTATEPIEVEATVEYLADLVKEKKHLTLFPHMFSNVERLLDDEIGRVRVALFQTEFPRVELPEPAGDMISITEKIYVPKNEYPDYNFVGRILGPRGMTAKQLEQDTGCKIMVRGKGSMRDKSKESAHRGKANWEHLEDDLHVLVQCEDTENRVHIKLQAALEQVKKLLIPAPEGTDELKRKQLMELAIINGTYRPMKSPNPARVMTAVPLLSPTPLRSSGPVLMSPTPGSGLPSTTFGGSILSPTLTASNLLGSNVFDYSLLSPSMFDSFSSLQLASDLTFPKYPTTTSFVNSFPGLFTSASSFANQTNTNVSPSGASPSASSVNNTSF
E coli Lon inh: inhibitors of E. coli Lon protease, primary screen, biochemical, fluorescence polarization | purified E. coli Lon protease | inhibition, % at 7.94 µM | P0A9M0 | hit rate 0.42% among 360,000; in the data active means inhibition above about 13%, passing the limit was not always enough;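 further: 0% = enzyme with probe and DMSO and 100% = no enzyme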
MEX-5 binding: MEX-5 zinc finger RNA-binding disruptors – biochemical, C. elegans, fluorescence polarization, MLPCN library, primary screen; Zinc finger protein mex-5 (Caenorhabditis elegans), Q9XUB2; MEX-5/FITC-TCR2 RNA binding; stronger effect = lower value; activity score (negative = inhibition of binding), % at 10 µM; hit rate 0.38% among 300,000; AID 1832, 2009;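 active means inhibition past about -25% in most replicates, and total fluorescence under double the plate's negative control median, limit read from the data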;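 further: 0% = DMSO and -100% = 5 µM competing unlabeled TCR2 RNA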
GLD-1 TGE cf: GLD-1/TGE RNA binding inhibitors, retest, confirmation, biochemical, fluorescence polarization, triplicate | shares compounds with GLD-1 RNA inh | GLD-1/FL-TGE RNA fluorescence polarization | inhibition, % at 5.96 µM | hit rate 10% among 550 | AID 2459, 2010;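 active means average inhibition across triplicates above the hit cutoff set in the primary screen, cut at about 32% in these data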;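 further: 0% = GLD-1 with RNA probe and DMSO and 100% = wells lacking GLD-1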
eLon confirm: E. coli Lon protease inhibitor retest, confirmation, biochemical, fluorescence polarization | shares compounds with E coli Lon inh | purified E. coli Lon | inhibition, % at 7.94 µM | hit rate 31% among 1,400; in the data active means inhibition above about 16%;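 further: 0% = enzyme with probe and DMSO and 100% = no enzyme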
Active calls of the source: *; . = no result given; ! = not active in a repeat. A selection: hits, their analogues and other compounds. The true share with any hit is near 1.3%.

SMILES	Bcl-xL primary	EBV gp42 inh	GLD-1 RNA inh	E coli Lon inh	MEX-5 binding	others
CC1(O)CCN2C(=O)CCc3cccc1c32 (stereo unspecified)	49*	.	58*	16	.	GLD-1 TGE cf=2
Cc1nc(C)c(C(=O)NN=Cc2ccc(N(CCCl)CCCl)cc2)s1	.	.	.	-6	.
Oc1ccc(C[C@H]2NCCc3cc(O)c(O)cc32)cc1O	.	.	.	5	-81*
CC(=NCCC1=CCCCC1)c1c(O)[nH]c(=O)[nH]c1=O	4	-19	37*	-7	3	GLD-1 TGE cf=-3
CCC(C)(O)C(=O)OC1C(=O)OC2CC3C(C)=CC(O)C(O)C3(C)C3C4(O)OCC23C1C(C)C4O (stereo unspecified)	.	.	.	0	.
OCCNc1c2c(nc3ccccc13)CCCC2	3	-15	4	-5	2
CN1CCN(c2ccc([N+](=O)[O-])c3no[n+]([O-])c23)CC1	197*	141*	141*	131*	-60*	eLon confirm=102*
CCOC(=O)c1ccc(N=Cc2c(O)n(-c3ccccc3F)c(=S)[nH]c2=O)cc1	5	-20	-18	-39	1
O=C(/C=C/c1ccc2c(c1)OCO2)c1c(O)n(CCC2=CCCCC2)c(=O)[nH]c1=O	-13	-17	-13	-23	.
COc1ccc2c(c1)NP(=S)(c1ccccc1)N2C (stereo unspecified)	.	.	.	53*	.	eLon confirm=3
O=c1[nH]c2ccccc2n1C1CCN(C(CCc2ccccc2)c2nnnn2C2CCCCC2)CC1 (stereo unspecified)	.	.	.	-3	.
C=CCN1C(=O)/C(=C/c2cc(C)n(-c3cccnc3)c2C)C(=O)NC1=S	6	-4	1	-19	-11
CCOC(=O)c1c(/N=C/c2c(O)n(-c3ccc(F)cc3)c(=S)[nH]c2=O)sc2c1CCCC2	-5	56*	-1	-6	1
COc1ccc(CC2=NCCc3cc(OC)c(OC)cc32)cc1OC	.	.	.	-3	.
CCOC(=O)c1ccc(N=Cc2c(O)n(-c3ccc(OC)cc3)c(=S)[nH]c2=O)cc1	5	-11	5	-16	0
Fc1ccc(N2Cc3ccccc3-n3nncc3C2)cc1	.	.	.	-4	.
CN(C)C1C(=O)C(C(N)=O)=C(O)C2(O)C(=O)C3=C(O)c4c(O)cccc4C(C)(O)C3C(O)C12 (stereo unspecified)	51*	.	44*	3	-20	GLD-1 TGE cf=0
CC(C)(C)n1nnnc1C(c1ccccc1)N1CCC2(CC1)C(=O)NCN2c1ccccc1 (stereo unspecified)	.	.	.	-3	.
CN1/C(=C\C=C\C2=[N+](C)c3ccc4ccccc4c3C2(C)C)C(C)(C)c2ccccc21	190*	97*	179*	.	.
CC[C@@H](CO)NC(=O)[C@@H]1C=C2c3cccc4c3c(cn4C)C[C@H]2N(C)C1	143*	53*!	112*	38	-31*	GLD-1 TGE cf=18
CCOC(=O)[C@]12Cc3cc(Cl)ccc3[C@H]1N(C1CCCCC1)C(=O)c1cc(OC)ccc12	.	.	.	-1	.
CC1CC2CC(=O)CCC2(C)C2CCC3(C)C(O)CCC3C12 (stereo unspecified)	.	.	.	-10	.
S=P(NC1CCCCC1)(N1CC1)N1CC1	50*	5	35*	2	1	GLD-1 TGE cf=1
Cc1nc2ccccn2c1P(=S)(c1ccccc1)c1ccccc1	.	.	.	-3	.
CC(=NCCC1=CCCCC1)c1c(O)n(C)c(=O)n(C)c1=O	2	2	7	-3	1
SMILES	Bcl-xL primary	EBV gp42 inh	GLD-1 RNA inh	E coli Lon inh	MEX-5 binding	others
Cc1cc(C=C2C(=O)NC(=O)NC2=O)c(C)n1-c1cccnc1	-3	0	-1	-9	-71*
O=C(NCC1=C(c2cccc3ccccc23)C[C@@H]2CC[C@H]1N2Cc1ccco1)c1ccc([N+](=O)[O-])cc1	.	.	.	-4	.
CN1CC[C@@]2(C)c3cc(O)ccc3N(C)C2O1 (stereo partly specified)	26	.	39*	20	-4	GLD-1 TGE cf=2
COC(=O)C1=C(c2cccc(OCc3ccccc3)c2)C[C@@H]2CC[C@H]1N2C(=O)NCc1cccc(C(F)(F)F)c1	1	.	-2	0	.
CSCCC(c1nnnn1C1CCCCC1)N1CCC2(CC1)C(=O)NCN2c1ccccc1 (stereo unspecified)	.	.	.	-1	.
C[n+]1c2ccccc2nc2ccc(NCCO)cc21	73*	.	34*	45	-21	GLD-1 TGE cf=14
CCCCn1c(O)c(C(=O)/C=C/c2ccc3c(c2)OCO3)c(=O)[nH]c1=O	2	-31	-11	-18	-36*
CCOC(=O)c1c(/N=C/c2c(O)n(-c3ccccc3F)c(=S)[nH]c2=O)sc2c1CCCC2	-9	130*	0	-31	-9
Cc1nonc1OCCNCCNc1ccc([N+](=O)[O-])c2cccnc12	5	-6	4	1	-27*
O=[N+]([O-])c1ccc(N(CCO)CCO)c2c1no[n+]2[O-]	.	.	.	66*	.	eLon confirm=31*
CN1C(=O)C2C[C@@]3(Br)c4ccccc4N(OOSc4ccccc4)[C@H]3N2C(=O)[C@@H]1Cc1ccccc1 (stereo partly specified)	1	.	32*	-3	1	GLD-1 TGE cf=3
O=c1[nH]c(=O)n(CCC2=CCCCC2)c(O)c1C=NCCCn1ccnc1	-4	-30	-8	9	-3
CCC(CO)NC(=O)C1C=C2c3cccc4[nH]cc(c34)CC2N(C)C1 (stereo unspecified)	47*	22	35*	59	-15	GLD-1 TGE cf=9
CN1C[C@H](CNC(=O)OCc2ccccc2)C[C@@H]2c3cccc4c3c(cn4C)C[C@H]21	52*	20	53*	76*	-7	GLD-1 TGE cf=6;eLon confirm=36*
CCNCCNc1ccc([N+](=O)[O-])c2cccnc12	1	-14	-4	5	-3
COc1cc2cc(C(=O)N3CC(COS(C)(=O)=O)c4ccc(O)cc43)[nH]c2c(OC)c1OC (stereo unspecified)	.	.	.	3	.
CN1/C(=C\C=Nc2ccccc2)C(C)(C)c2ccccc21	14	-10	4	-10	-1
CC(C)COC(=O)N1Cc2ccccc2-n2nncc2C1	.	.	.	1	.
O=c1[nH]c(=O)n(CCc2ccc(F)cc2)c(O)c1C=NCCCn1ccnc1	-31	-53	-23	-35	-40*
COC(=O)C1=C(c2cccc(OCc3ccccc3)c2)C[C@@H]2CC[C@H]1N2C(=O)NCc1cc(C)oc1C(F)(F)F	4	.	1	26*	.	eLon confirm=-4
